Test results reported in PubChem BioAssay.
For part of these data: Measured potencies and affinities stand elsewhere. Calls of active or inactive are those of the source. Unless noted, how the calls were made is not given here.

Key:
[1] = antimalarial activity against Dd2 strain (AID 2302;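 active means growth inhibition above 50% at the single 2 µM test dose, taken to imply half-maximal potency below 2 µM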;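 further: 0% = DMSO untreated growth and 100% = chloroquine plus artemisinin killed control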); settings: P. falciparum Dd2 in RBCs, LDH growth readout, 72 h; at 2 µM; hits give high values
[2] = human hepatoma cell viability loss – ATP luminescence, cytotoxicity control for P. falciparum antimalarial project, primary screen (AID 2303;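 active means inhibition above 50%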;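 further: 0% = DMSO wells and 100% = digitonin-killed cells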); settings: HepG2 viability, 24-48 h, at 10 µM, hits give high values
[3] = target: L-lactate dehydrogenase (Plasmodium falciparum (isolate CDC / Honduras)) (UniProt Q27743); test: PfLDH activity inhibition – cell lysate, 3D7 strain, counter-screen for P. falciparum growth inhibition project (AID 2304);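 further: 0% = vehicle and 100% = reference inhibitor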; settings: P. falciparum 3D7 crude extract, LDH APAD/NBT absorbance; at 2 µM; hits give high values
[4] = inhibition of 3D7 malaria parasite growth – strain 3D7 (AID 2306);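 further: 0% = DMSO wells and 100% = chloroquine plus artemisinin control wells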; settings: P. falciparum 3D7 erythrocytic growth, LDH absorbance, 72 h; at 2 µM; hits give high values
[5] = target: Calcium-dependent protein kinase 1 (Plasmodium falciparum (isolate 3D7)) (UniProt P62344); test: PfCDPK1 kinase inhibitors, biochemical, TCAMS library (AID 1159585; cut-off not given, nearly all actives have IC50 up to about 0.98 µM;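 further: inhibitors leave more ATP so luminescence rises with inhibition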); settings: recombinant PfCDPK1, Kinase-Glo ATP depletion luminescence
[6] = target: Plasmodium falciparum protein kinase 6 (PK6, PF3D7_1337100) (UniProt Q8IDW1); test: PfPK6 kinase inhibitors, biochemical, TCAMS library (AID 1159586); settings: recombinant PfPK6, Kinase-Glo ATP depletion luminescence
[7] = target: Protein kinase 7 (PK7), Plasmodium falciparum 3D7 (PF3D7_0213400) (UniProt Q7YTF7); test: inhibition of Plasmodium PK7 catalytic activity – biochemical, TCAMS antimalarial set, Kinase-Glo luminescence (AID 1159587); settings: recombinant PfPK7, Kinase-Glo ATP depletion luminescence
[8] = target: Calcium-dependent protein kinase 4 (Plasmodium falciparum (isolate 3D7)) (UniProt Q8IBS5); test: PfCDPK4 kinase inhibitors, biochemical, TCAMS library (AID 1159588; cut-off not given, nearly all actives have IC50 up to about 0.91 µM); settings: recombinant PfCDPK4, Kinase-Glo ATP depletion luminescence
Chain of Calcium-dependent protein kinase 4 (Plasmodium falciparum (isolate 3D7)) (Q8IBS5 whole entry, looked up): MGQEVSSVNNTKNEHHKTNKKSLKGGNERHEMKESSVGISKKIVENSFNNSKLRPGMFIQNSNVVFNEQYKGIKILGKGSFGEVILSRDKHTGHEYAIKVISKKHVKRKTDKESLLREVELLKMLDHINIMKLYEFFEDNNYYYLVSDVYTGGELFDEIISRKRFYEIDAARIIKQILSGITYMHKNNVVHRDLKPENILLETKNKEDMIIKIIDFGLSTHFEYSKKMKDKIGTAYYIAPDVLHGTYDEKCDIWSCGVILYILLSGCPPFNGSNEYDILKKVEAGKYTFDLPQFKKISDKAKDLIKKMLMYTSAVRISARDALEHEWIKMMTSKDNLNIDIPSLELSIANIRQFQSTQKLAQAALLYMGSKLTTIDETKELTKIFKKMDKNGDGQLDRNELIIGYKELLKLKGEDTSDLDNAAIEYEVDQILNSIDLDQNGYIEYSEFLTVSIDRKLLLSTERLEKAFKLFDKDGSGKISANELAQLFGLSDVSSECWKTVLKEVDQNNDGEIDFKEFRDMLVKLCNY

Chain of Plasmodium falciparum protein kinase 6 (PK6, PF3D7_1337100) (Q8IDW1 1-305): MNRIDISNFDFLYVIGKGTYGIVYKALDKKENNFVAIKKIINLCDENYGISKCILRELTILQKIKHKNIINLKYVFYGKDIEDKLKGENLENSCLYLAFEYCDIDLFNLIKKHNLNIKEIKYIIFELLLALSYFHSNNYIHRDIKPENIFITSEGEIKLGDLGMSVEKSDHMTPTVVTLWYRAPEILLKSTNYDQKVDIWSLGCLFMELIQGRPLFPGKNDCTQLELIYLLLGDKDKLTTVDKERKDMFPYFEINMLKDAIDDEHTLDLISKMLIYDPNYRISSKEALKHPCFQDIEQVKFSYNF
Chain of L-lactate dehydrogenase (Plasmodium falciparum (isolate CDC / Honduras)) (Q27743 whole entry, looked up): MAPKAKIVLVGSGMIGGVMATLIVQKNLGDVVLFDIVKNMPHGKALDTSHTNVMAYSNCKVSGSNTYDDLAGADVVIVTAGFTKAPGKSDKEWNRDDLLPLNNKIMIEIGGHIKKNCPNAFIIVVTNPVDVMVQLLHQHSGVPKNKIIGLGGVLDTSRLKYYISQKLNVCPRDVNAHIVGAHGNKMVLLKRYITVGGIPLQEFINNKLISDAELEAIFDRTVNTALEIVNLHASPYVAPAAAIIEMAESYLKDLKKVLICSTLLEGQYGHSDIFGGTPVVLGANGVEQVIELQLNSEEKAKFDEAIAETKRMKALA
Chain of Protein kinase 7 (PK7), Plasmodium falciparum 3D7 (PF3D7_0213400) (Q7YTF7 1-343): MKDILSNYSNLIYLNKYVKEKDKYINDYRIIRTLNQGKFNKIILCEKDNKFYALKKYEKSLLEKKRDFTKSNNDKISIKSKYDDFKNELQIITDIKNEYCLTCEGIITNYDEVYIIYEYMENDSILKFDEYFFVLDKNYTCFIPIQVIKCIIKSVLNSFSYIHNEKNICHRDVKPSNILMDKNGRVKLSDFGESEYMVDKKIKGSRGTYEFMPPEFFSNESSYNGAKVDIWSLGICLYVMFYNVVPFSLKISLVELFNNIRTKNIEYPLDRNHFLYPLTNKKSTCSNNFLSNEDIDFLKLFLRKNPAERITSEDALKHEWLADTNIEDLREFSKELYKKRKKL
Chain of Calcium-dependent protein kinase 1 (Plasmodium falciparum (isolate 3D7)) (P62344 whole entry, looked up): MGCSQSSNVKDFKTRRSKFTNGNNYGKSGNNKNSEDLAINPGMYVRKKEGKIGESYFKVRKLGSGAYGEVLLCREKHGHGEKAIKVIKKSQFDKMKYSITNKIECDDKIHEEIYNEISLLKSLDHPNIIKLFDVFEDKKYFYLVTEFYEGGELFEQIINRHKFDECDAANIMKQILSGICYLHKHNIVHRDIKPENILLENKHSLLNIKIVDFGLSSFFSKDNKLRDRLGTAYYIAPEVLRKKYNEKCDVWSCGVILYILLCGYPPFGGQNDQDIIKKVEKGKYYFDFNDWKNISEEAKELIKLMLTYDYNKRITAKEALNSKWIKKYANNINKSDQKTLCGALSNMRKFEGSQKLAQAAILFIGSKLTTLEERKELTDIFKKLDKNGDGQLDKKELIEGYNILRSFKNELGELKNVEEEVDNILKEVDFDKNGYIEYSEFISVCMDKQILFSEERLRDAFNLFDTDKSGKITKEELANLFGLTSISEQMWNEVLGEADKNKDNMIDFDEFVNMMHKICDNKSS

COc1ccc(F)cc1-c1ccccc1CNC(=O)CN(C)S(=O)(=O)c1cc(C)cc(Cl)c1C
inactive: inhibition [2] -3% | inhibition [3] -2% | outcome [5] | outcome [6] | outcome [7] | outcome [8]
active: growth inhibition [1] 73% | growth inhibition [4] 92%

Cn1nc(-c2cccc(CNCCc3cccs3)c2)c2cnc(NC3CCCC3)nc21
inactive: growth inhibition [1] -1% | inhibition [2] 8% | inhibition [3] -1% | outcome [5] | outcome [6] | outcome [7] | outcome [8]
active: growth inhibition [4] 97%

O=C(/C=C/c1ccc(Cl)c(Cl)c1)NCCCCCN1CCCC(CNC(=O)Nc2ccc(Oc3ccccc3)cc2)C1 (stereo not drawn)
active: growth inhibition [4] 99%
inactive: growth inhibition [1] 6% | inhibition [2] 26% | inhibition [3] -2% | outcome [5] | outcome [6] | outcome [7] | outcome [8]

CC1CCN(C(=O)[C@H](Cc2c[nH]c3ccccc23)NS(=O)(=O)c2ccc(Cl)cc2)CC1
inactive: inhibition [2] -6% | inhibition [3] 0% | outcome [5] | outcome [6] | outcome [7] | outcome [8]
active: growth inhibition [1] 99% | growth inhibition [4] 100%

COc1cccc(C2CCN(CCN3CCC(CNC(=O)c4ccc(-c5ccc(C(F)(F)F)cc5)cc4)CC3)CC2)c1
inactive: growth inhibition [1] 42% | inhibition [2] 41% | inhibition [3] -2% | outcome [5] | outcome [6] | outcome [7] | outcome [8]
active: growth inhibition [4] 100%

NCc1cccc(-c2cccc(CNC3CCN(Cc4ccccc4)CC3)c2)c1
inactive: growth inhibition [1] 45% | inhibition [2] 9% | inhibition [3] 2% | outcome [5] | outcome [6] | outcome [7] | outcome [8]
active: growth inhibition [4] 100%

Cc1cc(C)cc(N2C(N)=NC(N)=NC2(C)C)c1
inactive: growth inhibition [1] 6% | inhibition [3] -4% | outcome [5] | outcome [6] | outcome [7] | outcome [8]
active: inhibition [2] 58% | growth inhibition [4] 93%

O=C(Nc1ccc(-c2cccc(CN3CCC(O)CC3)c2)cc1)c1cccc(Cl)c1
active: inhibition [2] 50% | growth inhibition [4] 94%
inactive: growth inhibition [1] 14% | inhibition [3] 3% | outcome [5] | outcome [6] | outcome [7] | outcome [8]

COc1cccc(CNC(=O)NC2CCN(c3ccnc(Nc4ccc(F)cc4)n3)C2)c1 (stereo not drawn)
active: growth inhibition [1] 64% | growth inhibition [4] 94%
inactive: inhibition [2] 20% | inhibition [3] -7% | outcome [5] | outcome [6] | outcome [7] | outcome [8]

C=CCN1C(=O)C(=Cc2cc(Br)ccc2O)SC1=Nc1ccccc1
active: growth inhibition [1] 55% | growth inhibition [4] 96%
inactive: inhibition [2] -4% | inhibition [3] -4% | outcome [5] | outcome [6] | outcome [7] | outcome [8]

Cc1ccccc1C1CCN(C2CCC(NC(=O)/C=C/c3ccc(OC(F)(F)F)cc3)CC2)CC1 (stereo not drawn)
inactive: inhibition [3] -5% | outcome [5] | outcome [6] | outcome [7] | outcome [8]
active: growth inhibition [1] 67% | inhibition [2] 96% | growth inhibition [4] 100%

CC[C@H](C)[C@@H](C(=O)N1CCOCC1)N1CC[C@H](NS(=O)(=O)CC(C)(C)c2ccc(Cl)cc2)C1=O
inactive: inhibition [2] -1% | inhibition [3] 1% | outcome [5] | outcome [6] | outcome [7] | outcome [8]
active: growth inhibition [1] 95% | growth inhibition [4] 101%

O=C(/C=C/c1ccc(Cl)c(Cl)c1)NCCCCCN1CCN(C(=O)Nc2ccc(OC(F)F)cc2)CC1
inactive: growth inhibition [1] -2% | inhibition [2] 20% | inhibition [3] 4% | outcome [5] | outcome [6] | outcome [7] | outcome [8]
active: growth inhibition [4] 99%

COc1ccc2nccc(N(C)CC3(O)CCN(CCc4ccc5c(c4)OCCO5)CC3)c2n1
inactive: inhibition [2] 15% | inhibition [3] -3% | outcome [5] | outcome [6] | outcome [7] | outcome [8]
active: growth inhibition [1] 96% | growth inhibition [4] 100%

COc1ccc(CNC(=O)c2cnc3c(O)cccc3c2Nc2cccc(NC(=O)c3ccc(Cl)c([N+](=O)[O-])c3)c2)cc1
inactive: growth inhibition [1] 21% | inhibition [2] 48% | inhibition [3] 1% | outcome [5] | outcome [6] | outcome [7] | outcome [8]
active: growth inhibition [4] 86%

Cc1ccc(-c2ccc3c(c2)C=C(C(=O)NC2CCN(CCNC(=O)c4cccs4)CC2)CCC3)cc1
inactive: growth inhibition [1] 30% | inhibition [2] 27% | inhibition [3] -1% | outcome [5] | outcome [6] | outcome [7] | outcome [8]
active: growth inhibition [4] 90%

NCCNc1ccc([N+](=O)[O-])cc1C(=O)Nc1cccc(Cl)c1
active: growth inhibition [4] 85%
inactive: growth inhibition [1] 7% | inhibition [2] 23% | inhibition [3] 4% | outcome [5] | outcome [6] | outcome [7] | outcome [8]

CCOC(=O)c1cnc2c(OC)cc(OC)c(Cl)c2c1Nc1cccc(C)c1C
active: growth inhibition [1] 99% | growth inhibition [4] 102%
inactive: inhibition [2] 5% | inhibition [3] 0% | outcome [5] | outcome [6] | outcome [7] | outcome [8]

O=C(/C=C/c1ccc(Cl)c(Cl)c1)NCCCCCN1CCC(NC(=O)c2cccc(Cl)c2)CC1
active: growth inhibition [4] 98%
inactive: growth inhibition [1] 23% | inhibition [2] 12% | inhibition [3] -6% | outcome [5] | outcome [6] | outcome [7] | outcome [8]

CCCCCCCCNCC(O)c1cc(-c2ccc(Cl)cc2)nc2cc(C)ccc12 (stereo not drawn)
active: growth inhibition [1] 99% | growth inhibition [4] 99%
inactive: inhibition [2] 0% | inhibition [3] -2% | outcome [5] | outcome [6] | outcome [7] | outcome [8]

N#CCSc1nnc(-c2ccccc2)c2ccccc12
inactive: inhibition [2] 5% | inhibition [3] -1% | outcome [5] | outcome [6] | outcome [7] | outcome [8]
active: growth inhibition [1] 73% | growth inhibition [4] 84%
